Source: PubChem BioAssay AID1159580 (chemical genetic matrix, 2015)
Several values for one entry are separate records, joined by “and”; a condition that tells them apart may be missing. Identical values can stand only once. Out of some 5,500 compounds screened, about 2,000 (36%) were called active. Inconclusive results (about 18%) are left out. Rule as the data show it: active = normalized growth mostly below about 0.91 (no sharp cut-off); inconclusive = no clear call, values can overlap the other calls; inactive = mostly above about 0.92. The list shows a part of the results.

Experiment: chemical genetic growth profiling, strain panel (AID 1159580);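 also: tested at 20 µM; growth read once vehicle control cultures reached saturation at 30 °C; 1 = growth at the plate median or of vehicle wells; lower values mean less growth of the strain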
Conditions: S. cerevisiae deletion strains, growth OD

Measured: normalized growth

O=c1[nH]cnc2nc[nH]c12
inactive: locus YAL021C, strain ccr4, stronger effect = lower value 1.04 | locus YAL026C, strain drs2, stronger effect = lower value 1.02 | locus YAL030W, strain snc1, stronger effect = lower value 1.03 | locus YBL061C, strain skt5, stronger effect = lower value 1.02 | locus YBR009C, strain hhf1, stronger effect = lower value 1.01 | locus YBR021W, strain FUR4, stronger effect = lower value 0.972 | locus YBR023C, strain chs3, stronger effect = lower value 1.01 | locus YBR171W, strain sec66, stronger effect = lower value 1.04 | locus YBR229C, strain ROT2, stronger effect = lower value 0.992 | locus YBR231C, strain swc5, stronger effect = lower value 1.02 | locus YBR279W, strain paf1, stronger effect = lower value 1.01 | locus YCL011C, strain gbp2, stronger effect = lower value 1.03 | locus YCL016C, strain dcc1, stronger effect = lower value 1.01 | locus YCL029C, strain bik1, stronger effect = lower value 0.977 | locus YCL061C, strain MRC1, stronger effect = lower value 1.01 | locus YCL069W, strain vba3, stronger effect = lower value 1.01 | locus YCR088W, strain abp1, stronger effect = lower value 1.02 | locus YDL005C, strain med2, stronger effect = lower value 1.02 | locus YDL035C, strain GPR1, stronger effect = lower value 1.01 | locus YDL040C, strain nat1, stronger effect = lower value 1 | locus YDL074C, strain BRE1, stronger effect = lower value 0.986 | locus YDL101C, strain DUN1, stronger effect = lower value 0.999 | locus YDL134C, strain PPH21, stronger effect = lower value 1 | locus YDL185W, strain tfp1, stronger effect = lower value 0.979 | locus YDL192W, strain arf1, stronger effect = lower value 0.994 | locus YDR001C, strain nth1, stronger effect = lower value 1.01 | locus YDR069C, strain doa4, stronger effect = lower value 1.04 | locus YDR101C, strain arx1, stronger effect = lower value 0.973 | locus YDR137W, strain rgp1, stronger effect = lower value 1.07 | locus YDR150W, strain NUM1, stronger effect = lower value 1 | locus YDR159W, strain sac3, stronger effect = lower value 1.03 | locus YDR162C, strain NBP2, stronger effect = lower value 1.04 | locus YDR195W, strain ref2 1.01 | locus YDR297W, strain sur2, stronger effect = lower value 1.04 | locus YDR318W, strain mcm21, stronger effect = lower value 0.984 | locus YDR334W, strain swr1, stronger effect = lower value 1.03 | locus YDR335W, strain msn5, stronger effect = lower value 1.02 | locus YDR388W, stronger effect = lower value 0.983 | locus YDR392W, strain spt3, stronger effect = lower value 1.01 | locus YDR502C, strain sam2, stronger effect = lower value 1 | locus YEL003W, strain gim4, stronger effect = lower value 1.01 | locus YEL037C, strain rad23, stronger effect = lower value 1.01 | locus YEL061C, strain CIN8 (second series), stronger effect = lower value 1.02 | locus YEL061C, strain CIN8, stronger effect = lower value 1 | locus YER015W, strain faa2, stronger effect = lower value 1.01 | locus YER016W, strain bim1, stronger effect = lower value 1.02 | locus YER110C, stronger effect = lower value 0.969 | locus YER111C, strain swi4, stronger effect = lower value 1.02 | locus YER155C, strain BEM2 (second series), stronger effect = lower value 1.02 | locus YER155C, strain BEM2, stronger effect = lower value 0.992 | locus YER167W, strain BCK2, stronger effect = lower value 0.982 | locus YFR010W, strain ubp6, stronger effect = lower value 1.03 | locus YGL078C, strain dbp3, stronger effect = lower value 0.986 | locus YGL086W, strain mad1, stronger effect = lower value 0.955 | locus YGL167C, strain pmr1, stronger effect = lower value 1.02 | locus YGL173C, strain kem1, stronger effect = lower value 1.03 | locus YGL227W, strain vid30, stronger effect = lower value 1.01 | locus YGL240W, strain doc1, stronger effect = lower value 1.01 | locus YGL248W, strain PDE1, stronger effect = lower value 1.01 | locus YGL253W, strain hxk2, stronger effect = lower value 1.02 | locus YGR135W, strain pre9, stronger effect = lower value 1.01 | locus YGR252W, strain gcn5, stronger effect = lower value 1.09 | locus YHR013C, strain ard1, stronger effect = lower value 1.05 | locus YHR027C, strain rpn1, stronger effect = lower value 1.01 | locus YHR030C, strain SLT2, stronger effect = lower value 0.989 and 1.05 | locus YHR079C, strain IRE1 (second series), stronger effect = lower value 0.975 | locus YHR079C, strain IRE1, stronger effect = lower value 1.02 | locus YHR094C, strain hxt1, stronger effect = lower value 0.974 | locus YHR129C, strain ARP1, stronger effect = lower value 0.996 | locus YHR142W, strain chs7, stronger effect = lower value 1.02 | locus YHR200W, strain rpn10, stronger effect = lower value 0.998 | locus YIL066C, strain RNR3, stronger effect = lower value 0.998 | locus YIL073C, strain SPO22, stronger effect = lower value 0.963 | locus YIL125W, strain kgd1, stronger effect = lower value 0.972 | locus YIR030C, strain dcg1, stronger effect = lower value 0.989 | locus YJL092W, strain hpr5, stronger effect = lower value 1.02 | locus YJL095W, strain BCK1 (second series), stronger effect = lower value 1.01 | locus YJL095W, strain BCK1, stronger effect = lower value 1.02 and 1.01 | locus YJL115W, strain asf1, stronger effect = lower value 1.02 | locus YJL129C, strain trk1, stronger effect = lower value 1.03 | locus YJL134W, strain LCB3, stronger effect = lower value 0.994 | locus YJL154C, strain vps35, stronger effect = lower value 1.02 | locus YJL164C, strain tpk1, stronger effect = lower value 1.01 | locus YJL166W, strain qcr8, stronger effect = lower value 1.01 | locus YJL168C, strain set2, stronger effect = lower value 0.977 | locus YJL187C, strain SWE1 (second series), stronger effect = lower value 1.01 | locus YJL187C, strain SWE1, stronger effect = lower value 1.02 | locus YJR043C, strain POL32, stronger effect = lower value 1.03
